The results in this text go back to PubChem BioAssay AID720554 (ICCB-Longwood Screening Facility, Harvard Medical School, 2013).

Test [1] can be described thus: BmaI1 acyl-homoserine lactone synthase inhibition – biochemical, fluorescence intensity, with counterscreen (AID 720554). The note with it: BmaI1 enzyme assay, measured here: counterscreen fluorescence % control, concentration not given here. In general terms: Counterscreens check selectivity or assay interference.
The test system of test [2] is acyl-homoserine lactone synthase BmaI1 (Burkholderia mallei ATCC 23344). The test is described as above. The note with it: BmaI1 enzyme assay, stronger effect = higher value, concentration not given here.

Structures are written as SMILES. The whole screen tested about 12,000 compounds, of which about 45 (0.4%) were called active. This is one part of a sample in which actives are shown more often than they occur. Rule as the data show it: active = inhibition mostly above about 83% (no sharp cut-off); inactive = mostly below about 52%.

Regarding `O=C(OCC(=O)N1CCC(Cc2ccccc2)CC1)c1ccc(O)cc1`, the inhibition in test [1] is -7.5%; in test [2], 2.5% (inactive).

On to `COC(=O)c1ccc(C(c2c(O)ccc3ccccc23)N2CCOCC2)cc1` (stereo not given), for which the inhibition is 11% in test [1] and 18% (inactive) in test [2].

For the molecule `Fc1ccccc1NC(=S)N/N=C/c1cn(-c2ccccc2)nc1-c1cc2ccccc2o1`, the inhibition is 2.5% in test [1] and 6% (inactive) in test [2].

Regarding `CC(=O)Nc1ccc(/C=N/N2C(=O)c3ccccc3C2=O)cc1`, the inhibition was 14.5% in test [1] and 13% (inactive) in test [2].

For the molecule `CCN(C(=O)C(C)Sc1nc(C)cs1)c1ccccc1` (stereo not given), the inhibition is 3.5% in test [1] and 14.5% (inactive) in test [2].

For the molecule `CN1CCN(C(c2ccccn2)c2c(-c3ccccc3)n(O)c3ccccc23)CC1` (stereo not given), the results for the inhibition in test [1] and in test [2] were 17% and 105% (active), respectively.

As for `O=C1N=c2ccccc2=C1c1sc(N2CCCCC2)nc1O`, the inhibition in test [1] is 8.5%; in test [2], 91.5% (active).

For the molecule `CC(=O)NCc1ccc(-c2csc(N)n2)o1`, the inhibition was 17.5% in test [1] and 92.5% (active) in test [2].

`Nn1cc(-c2ccccc2)[nH]c1=S`: the inhibition in test [1] was 52%; in test [2], 104% (inactive).

For `Sc1ccc2c(c1)OCCCO2`, the inhibition in test [1] was 3.5%; in test [2], 38% (inactive).

Regarding `CCn1c(=O)c(=O)[nH]c2cc(C(=O)Nc3ccccc3N3CCOCC3)ccc21`, the inhibition in test [1] was 19.5%; in test [2], 16.5% (inactive).

For the molecule `O=C(CSc1ncc(C(F)(F)F)cc1Cl)N1CCN(S(=O)(=O)c2ccccc2)CC1`, the inhibition is -4% in test [1] and 8.5% (inactive) in test [2].

As for `CC(Sc1ccccc1F)C(=O)Nc1ccc(S(N)(=O)=O)cc1` (stereo not given), the inhibition in test [1] was 1%; in test [2], 9.5% (inactive).

Take `CCC(=O)Nc1ccc(C(=O)CN2C(=O)NC3(CCCc4ccccc43)C2=O)cc1` (stereo not given): the inhibition in test [1] is 16%; in test [2] it was 14.5% (inactive).

Regarding `CCCn1c(CCC(=O)N(C)c2ccccc2)nc2cc(S(=O)(=O)N3CCCC3)ccc21`, the results for the inhibition in test [1] and in test [2] were -2.5% and 37% (inactive), respectively.

`CCn1c(CCC(=O)Nc2ccc(N3CCOCC3)cc2)nc2cc(S(=O)(=O)N(C)C)ccc21`: the inhibition was -2.5% in test [1] and 21% (inactive) in test [2].

For `Cc1nc(N2CCCC2)sc1C(=O)c1oc2ccccc2c1C`, the inhibition in test [1] was 17%; in test [2], 20% (inactive).

For `CC(=O)NCCc1ccc(-c2csc(N)n2)cc1`, the inhibition in test [1] was 41%; in test [2], 24% (inactive).

As for `NC(=O)c1ccc(-c2ccccc2)o1`, the inhibition is 40% in test [1] and 20% (inactive) in test [2].

On to `CCN(CC)C(=S)SCc1ncc(-c2ccccc2)o1`, for which the inhibition is 3.5% in test [1] and 13% (inactive) in test [2].

`Cc1nn(-c2ccccc2)c2c1CC(C#N)(c1ccccn1)C1CCCN21` (stereo not given): the inhibition in test [1] was 3%; in test [2], 10% (inactive).

Take `O=C(COc1ccccc1C(=O)NCc1ccccc1)Nc1cccc2nsnc12`: the inhibition in test [1] was 0%; in test [2], 12% (inactive).

On to `Ic1ccc(-c2ncc3ccccn23)cc1`, for which the inhibition in test [1] was 11%; in test [2] it was 17.5% (inactive).

In the case of `CC(C)Sc1nc2ccccc2n1CN1CCN(c2ccccn2)CC1`, the inhibition in test [1] was 3%; in test [2] it was 9% (inactive).

For `Cc1cc(C(=O)Cn2cc(C(F)(F)F)ccc2=O)c(C)n1Cc1ccco1`, the inhibition in test [1] is 1%; in test [2], 3% (inactive).

As for `FC(F)(F)c1nc(NNC(=S)NCC2CCCO2)c2ccccc2n1` (stereo not given), the inhibition is 25% in test [1] and 100% (active) in test [2].

As to `NC(=O)C1CCN(Cc2cc(=O)oc3cc(O)ccc23)CC1`, the inhibition is -4.5% in test [1] and 5.5% (inactive) in test [2].

`CC(=O)NS(=O)(=O)c1ccc(N)cc1`: the values for the inhibition in test [1] and in test [2] were 9.5% and -0.5% (inactive), respectively.

Regarding `O=C(O)CCN(Cc1ccccc1)S(=O)(=O)c1cccs1`, the figures for the inhibition in test [1] and in test [2] were 1.5% and 11% (inactive), respectively.

As to `Cc1ccc(NC(=O)Nc2ccc3c(c2)C(=O)NC3=O)cc1`, the inhibition was 14% in test [1] and 9% (inactive) in test [2].

For `CN(C)C(CNC(=O)c1ccc2ncsc2c1)c1cccs1` (stereo not given), the figures for the inhibition in test [1] and in test [2] were 13% and 18% (inactive), respectively.

As for `CN1/C(=C2\C=NN(C)P2(=O)Nc2ccccc2)C(C)(C)c2ccccc21` (stereo not given), the figures for the inhibition in test [1] and in test [2] were 5% and 14.5% (inactive), respectively.

Take `CC(C)c1nc(C#N)c(NCc2cccnc2)o1`: the inhibition in test [1] is 16.5%; in test [2], 31% (inactive).

For the molecule `CCOC(=O)C1CCN(Cn2c(=S)oc3ccc(S(=O)(=O)CC)cc32)CC1`, the figures for the inhibition in test [1] and in test [2] were -4% and 5% (inactive), respectively.

As to `Cc1ccc(SCC(=O)NC(=O)C(C)C)cc1C`, the inhibition in test [1] was 8%; in test [2] it was 14.5% (inactive).

For `O=C(Nc1ccc(N2CCCCCC2)cc1)c1ccncc1`, the inhibition is 26.5% in test [1] and 62% (inactive) in test [2].

Take `COC(=O)c1ccc(-n2c(C)cc(C(=O)CN3C(=O)CN(C)C3=O)c2C)cc1`: the inhibition in test [1] was -4.5%; in test [2], 9% (inactive).

As to `O=S(=O)(NNC1=NCCCCC1)c1ccccc1`, the results for the inhibition in test [1] and in test [2] were 28.5% and 63.5% (inactive), respectively.

For the molecule `Cc1ccccc1N1C(=O)Cc2ccccc2C1=O`, the inhibition in test [1] was 2%; in test [2], 16.5% (inactive).

Consider `Cc1cc(C(=O)Cn2cnc3sccc3c2=O)c(C)n1C1CC1`, for which the inhibition in test [1] was 8.5%; in test [2] it was 16.5% (inactive).

Turning to `Cc1csc(C(C#N)C(=O)CSc2ccc3c(c2)OCCO3)n1` (stereo not given), the inhibition was 0% in test [1] and 16% (inactive) in test [2].

Regarding `Cc1sc2c(c1C)C1=NS(=O)(=O)CCN1C=N2`, the inhibition was 10% in test [1] and 88.5% (active) in test [2].

With `Cc1c(C(=O)O)sc2nc(CSc3nnc(-c4ccc(F)cc4)n3C)[nH]c(=O)c12`, the inhibition is 2.5% in test [1] and 3% (inactive) in test [2].

As for `N[C@@H](C(=O)N[C@@H]1C(=O)N2C(C(=O)O)=C(CSc3cn[nH]n3)CS[C@H]12)c1ccc(O)cc1` (tested in a mixture with another compound), the values for the inhibition in test [1] and in test [2] were 6% and 93% (active), respectively.

With `O=C(O)c1ccc(NNC(=S)NCC2CCCO2)cc1` (stereo not given), the figures for the inhibition in test [1] and in test [2] were -33% and -78.5% (inactive), respectively.

On to `Cn1c(Cc2cccs2)nnc1SCC(=O)N1CCNC1=O`, for which the inhibition was 2.5% in test [1] and 15% (inactive) in test [2].

`O=S(=O)(c1ccc2oc(=S)n(CN3CCOCC3)c2c1)N1CCOCC1`: the inhibition in test [1] was 4%; in test [2] it was 99.5% (active).

On to `Cc1sc2ncnc(N3CCc4ccccc43)c2c1C`, for which the results for the inhibition in test [1] and in test [2] were 6% and 8.5% (inactive), respectively.

Regarding `c1ccc(CNC2=NCCCCC2)nc1`, the inhibition in test [1] was -13%; in test [2] it was -8.5% (inactive).

For the molecule `COc1ccc(Cc2nnc3n2N=C(c2ccc(CNC(C)=O)o2)CS3)cc1`, the inhibition in test [1] was 6%; in test [2] it was 15.5% (inactive).

For `CN1/C(=C\C=N\NC(N)=S)C(C)(C)c2ccccc21`, the inhibition in test [1] is 29%; in test [2] it was 85% (active).

As for `O=S(=O)(c1ccc(N=C=S)cc1)N1CCOCC1`, the figures for the inhibition in test [1] and in test [2] were -3% and 13% (inactive), respectively.

For `CN(C)S(=O)(=O)c1cccc(COC(=O)c2cn(-c3ccccc3)nc2-c2cccs2)c1`, the inhibition in test [1] was -2.5%; in test [2], 8.5% (inactive).

Consider `COc1cccc(N=C2NNC(C)=C(C(=O)N(C)C)S2)c1`, for which the inhibition was 13.5% in test [1] and 88.5% (active) in test [2].

On to `CCN(CC)C(=S)SSC(=S)N(CC)CC`, for which the results for the inhibition in test [1] and in test [2] were -13.5% and 96% (active), respectively.

Take `CCOc1ccccc1NC(=O)CSc1nc(O)cc(=O)n1C1CCCC1`: the inhibition in test [1] is 5.5%; in test [2], 7.5% (inactive).

Turning to `NNc1nc(-c2ccccc2)c2cc(Br)ccc2n1`, the figures for the inhibition in test [1] and in test [2] were 16.5% and 91% (active), respectively.

Consider `c1coc(-c2nnc(-c3ccco3)nn2)c1`, for which the inhibition in test [1] is 34%; in test [2], 0% (inactive).

Take `NCCCOC1CCCCC1`: the values for the inhibition in test [1] and in test [2] were 11% and 16.5% (inactive), respectively.

Consider `Cc1cc(C(=O)OCC(=O)c2ccc(NC(=O)CC(C)C)cc2)no1`, for which the results for the inhibition in test [1] and in test [2] were 14.5% and 13.5% (inactive), respectively.

Broadly, the inhibition is the drop in the measured response relative to a control, in per cent.
